# Screening results as filed in PubChem BioAssay.
# PNC inhibitor: perinucleolar compartment assembly inhibition | PC3M PTB-GFP, PNC prevalence imaging, 16 h; hits give low values | activity change (PNC), negative = inhibition, % at 10 µM | actives 3.1% (n = 140,000) | AID 2417;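 active = readout at or below -70, meaning at least 70% loss of cells showing the perinucleolar compartment, a nuclear body marking cancer cells; inconclusive = readout between -30 and a set limit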
#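 PC3M cells stably expressing PTB-GFP, 750–1000 cells/well, treated 16 h at 37 °C with compound (23 nl of library stock), in duplicate. After paraformaldehyde fixation and Hoechst stain, imaged at 20x; PNC prevalence scored by image analysis.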
# HPGD block: inhibitors of human 15-hydroxyprostaglandin dehydrogenase (HPGD); actives 4.3% (n = 150,000); Potency, µM, hits mostly inhibitors; purified HPGD, NADH fluorescence kinetic, PGE2 substrate
#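 NADH formation kinetics: reaction with 30 uM PGE2 and 1 mM NAD+ (final), 20 nM enzyme, Tris-HCl pH 8 with Tween 20, after 15 min compound preincubation at room temperature. Fluorescence change, last versus first of five reads.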
# IMPase inh: cell-permeable inhibitors of inositol monophosphatase (IMPase); CHO-M1 cells, IP1 accumulation, HTRF TR-FRET ratio; 120,000 tested, under 10 active; inhibition (IP1 accumulation), % at 46.1 µM; AID 901; P97697; active = well fitted curve in the direction sought with a large enough effect in the signal ratio, not every such curve was filed as active; inconclusive = small, poorly fitted or top-dose-only effect, or a change in a side signal; inactive = no such curve, though single readings can be large or run the other way; the % refers to the signal ratio;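 note: cells stimulated with carbachol in lithium chloride buffer; higher means more IMPase inhibition seen as more IP1 and lower FRET ratio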
# Target sequence (P97697 whole entry, looked up): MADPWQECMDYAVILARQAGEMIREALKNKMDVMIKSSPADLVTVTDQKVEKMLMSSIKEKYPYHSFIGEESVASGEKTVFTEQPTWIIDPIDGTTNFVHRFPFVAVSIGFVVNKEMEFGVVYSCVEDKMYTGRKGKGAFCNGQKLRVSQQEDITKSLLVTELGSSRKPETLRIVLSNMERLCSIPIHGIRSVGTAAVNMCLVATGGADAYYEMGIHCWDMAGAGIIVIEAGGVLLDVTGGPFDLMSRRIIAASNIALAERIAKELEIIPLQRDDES
#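 Carbachol-driven Gq signalling in CHO-M1 cells (2000/well) generates IP1. Compounds that block IMPase raise IP1 and so reduce the FRET signal from Eu-anti-IP1 and d2-IP1 after a 10 min room-temperature lysis.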
# IMPase Li cell: cell-permeable IMPase inhibitors with lithium potentiation; CHO-M1 cells, IP1 TR-FRET (IP-One), carbachol + lithium; Potency, µM (titrated, usually from 59.4 µM), hits mostly inhibitors; actives 0.35% (n = 210,000); active = well fitted curve in the direction sought with a large enough effect; inconclusive = small, poorly fitted or top-dose-only effect, or another doubt; inactive = no such curve, though single readings can be large; an effect the other way counts as inactive or inconclusive;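 note: IP1 builds up when IMPase is blocked and the TR-FRET signal falls; nearly all actives have a fitted effect of over 50% in size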
#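 CHO cells stably expressing M1 receptor (2000/well, cultured 16–30 h) treated 30 min at 37C with compound plus low lithium. Cytosolic IP1 by TR-FRET (665/620 ratio and 620 channel) after 10 min lysis; AC50 by Hill fit.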
# ALDH1A1 block: ALDH1A1 (human) enzyme inhibition. P00352. Purified ALDH1A1, NADH fluorescence, propionaldehyde substrate. Potency, µM (highest dose often 75.3 µM), most hits filed as inhibitors. actives 7.3% (n = 220,000). AID 1030
# NPSR antagonist: blocks cAMP signaling of the human neuropeptide S receptor | Potency, µM (doses to about 38.3 µM), hits mostly inhibitors | actives 1% (n = 220,000) | Q6W5P4 | CHO-NPSR cells, cAMP TR-FRET, antagonist mode; active = well fitted curve in the direction sought with a large enough effect; inconclusive = small, poorly fitted or top-dose-only effect, or another doubt; inactive = no such curve, though single readings can be large; an effect the other way counts as inactive or inconclusive; note: nearly all actives have a fitted effect of over 50% in size
# Target sequence (Q6W5P4 whole entry, looked up): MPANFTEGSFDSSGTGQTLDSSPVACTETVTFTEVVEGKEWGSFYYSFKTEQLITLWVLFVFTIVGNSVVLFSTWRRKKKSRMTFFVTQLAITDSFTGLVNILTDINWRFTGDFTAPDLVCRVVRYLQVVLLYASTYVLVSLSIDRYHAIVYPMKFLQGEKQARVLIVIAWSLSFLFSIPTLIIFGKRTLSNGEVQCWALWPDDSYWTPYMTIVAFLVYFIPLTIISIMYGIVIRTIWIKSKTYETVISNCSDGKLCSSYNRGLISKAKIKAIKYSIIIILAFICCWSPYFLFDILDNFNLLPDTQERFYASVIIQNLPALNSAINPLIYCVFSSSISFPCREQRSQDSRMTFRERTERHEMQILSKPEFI
# A number is an active result; – = inactive; ? = inconclusive; · = no result shown; [ ] = remark or other dose. An excerpt weighted towards active compounds, which were near 11% of everything screened. Unless noted, calls come from the whole dose curve; as a rule, active = well fitted inhibition curve with a large enough effect (not every such curve was filed as active); inconclusive = small, poorly fitted or top-dose-only effect, or another doubt; inactive = no such curve, though single readings can be large or run the other way.
SMILES,PNC inhibitor,HPGD block,IMPase inh,IMPase Li cell,ALDH1A1 block,NPSR antagonist
CCN(CC)c1ccc(NC(=O)CN2CCN(c3nc(C)cc(C)n3)CC2)cc1,–,?,–,–,7.9µM,–
CCC(C)OC(=O)C1=C(C)O[C@]23OC(N)=C(C#N)[C@]12C(=O)c1ccccc13 (some centres not stated),-100.0,–,–,–,?,–
O=C(O)/C=C/C(=O)NNC(=O)c1ccccc1Br,–,?,–,–,11µM,–
CCN(CC)C(=O)N1c2ccccc2C=Cc2ccccc21,-105.1,–,–,–,–,?
COc1ccc(Oc2coc3cc(OC(=O)/C=C/c4ccccc4)ccc3c2=O)cc1,-81,–,–,–,–,–
COCCCNC(=O)c1ccccc1NS(C)(=O)=O,–,?,–,–,?,–
CCCCCCCC(=O)OCC(=O)[C@@]1(O)CC[C@H]2[C@@H]3CCC4=CC(=O)CC[C@]4(C)[C@H]3[C@@H](O)C[C@@]21C,–,–,·,–,–,–
COCCSc1ncnc2c1oc1nc3c(cc12)COC(C)(C)C3,·,·,·,·,6.3µM,–
CCCC(=O)c1ccc2c(c1)OCCO2,–,28.2µM,–,–,–,–
O=C(CSc1nnc(-c2ccco2)n1Cc1ccccc1)NC(=O)NCc1ccccc1,-92,–,–,–,–,–
Cc1cc(C)cc(-n2nnc(C(=O)NCc3ccc(Cl)cc3)c2N)c1,?,–,–[1.84 µM],–,–,–
CCn1c(SCC(=O)Nc2ccc3c(c2)OCO3)nc2ccccc21,?,–,–,–,?,–
Cc1ccc(C(=O)c2cc([N+](=O)[O-])ccc2N2CCOCC2)cc1,-96,–,·,–,?,–
CC1=CSC2=NC(=O)/C(=C\c3cccn3-c3ccccc3)C(=N)N12,–,–,·,–,22µM,–
O=C(NCc1ccco1)c1cccnc1Cl,–,?,·,–,?,–
Cc1cccc(C(=O)NC(=S)NNC(=O)Cc2ccccc2)c1,?,–,·,–,?,–
Nc1nc(-c2ccco2)nn1C(=O)c1ccc(F)cc1,·,·,·,–,–,–
Nc1ccc(N2CCN(c3cccc(Cl)c3)CC2)cc1,–,–,·,–,14.1µM,–
Cc1[nH]c2ccccc2c1/C=N/NC(=O)C1CC1(c1ccccc1)c1ccccc1 (configuration not stated),-110,–,·,–,–,–
CC(=O)c1sc(NC(=O)c2c(F)cccc2F)nc1-c1ccccc1,·,·,·,–,11.2µM,–
CCOC(=O)c1c(/N=C/C2C(=O)CCCC2=O)sc(C)c1C,?,–,–,–,?,–
Cn1c(CSCCOc2ccccc2)n[nH]c1=S,·,·,·,·,–,–
CCn1c(/C=C/Nc2ccccc2)[n+](CC)c2cc(Cl)c(Cl)cc21,-96.0,–,·,–,–,–
COc1ccc(Cc2nc(-c3ccc(NC(=O)c4cccnc4)cc3)no2)cc1,-126,–,–,–,–,–
Cc1cc(C2=NNC(=NC3CCCCC3)SC2)c(C)n1-c1c(C)n(C)n(-c2ccccc2)c1=O,?,–,·,–,?,–
SMILES,PNC inhibitor,HPGD block,IMPase inh,IMPase Li cell,ALDH1A1 block,NPSR antagonist
N#C/C(=C\c1ccc(N2CCOCC2)o1)c1nc2ccccc2[nH]1,–,–,?,–,?,–
COc1ccc(C)cc1S(=O)(=O)N(C)CC(=O)Nc1ccccc1,-108,–,–,–,?,–
O=C(NCCCCNC(=O)c1cccs1)c1cccs1,-114,–,·,–,–,–
CS(=O)(=O)N1N=C(c2cccs2)CC1c1ccccc1 (configuration not stated),·,·,·,·,·,–
CC(C)(C)c1ccc(OCC(=O)N(c2ccccn2)C2CCCCC2)cc1,–,–,·,–,–,–
CN(Cc1ccccc1)S(=O)(=O)c1cccc2cccnc12,?,22.4µM,–,–,8.91µM,–
CCOC(=O)c1ccc(N2C(=O)C3CC=C(C)CC3C2=O)cc1 (configuration not stated),–,–,–,–,?,–
CC(C)c1ccccc1-n1c(SCc2cc(=O)oc3ccc4ccccc4c23)nnc1-c1cccnc1,?,?,–,–,–,10µM
O=C(CSc1cccc2cccc(Cl)c12)OCC(=O)N1CCN(C(=O)c2ccco2)CC1,–,?,–,10µM,11.2µM,–
Cc1cccc(-n2c3nc(=O)[nH]c(=O)c-3cc3cc([N+](=O)[O-])ccc32)c1,–,–,·,–,–,–
CC1CCN(S(=O)(=O)c2ccc(NC(=S)NC(=O)c3ccc(Cl)cc3)cc2)CC1,–,–,–,–,3.98µM,–
COCCCNC(=O)Cn1cc(C(C)=O)c2ccccc21,?,–,–,–,–,–
O=Cc1sc(N2CCOCC2)nc1-c1ccccc1,·,·,·,14.1µM,8.91µM,–
COCCNCC(=O)N1CCCCCC1,·,·,·,–,4µM,–
Oc1oc(-c2cccc3ccccc23)nc1/C=N/c1nccs1,?,–,–,–,–,–
Cc1ccc(S(=O)(=O)N(C)c2ccc(OCC(=O)O)cc2)cc1,?,–,–,–,–,–
COCOc1cc(OC)ccc1C(=O)/C=C/c1ccc2c(c1)OCO2,·,–,·,–,?,·
O=C(Nc1ccc(O)c2c(=O)cc(-c3ccccc3Cl)oc12)c1cccs1,·,·,·,·,·,–
O=C(NC(=S)Nc1ccccn1)c1cccc([N+](=O)[O-])c1,·,·,·,·,–,–
O=C(COc1ncnc2sccc12)NC1CCCc2ccccc21 (configuration not stated),–,–,–,–,–,–
COc1ccc(-c2nnc3sc(C(C)N4C(=O)c5ccccc5C4=O)nn23)cc1 (configuration not stated),–,7.1µM,–,–,–,?
O=C(NC(O)C(=O)c1cccs1)c1cccnc1 (configuration not stated),?,–,–,–,10µM,–
CC(C)(c1ccccc1)c1ccc(OCCCN2CCNCC2)cc1,·,·,·,–,15.8µM,–
Cc1cc(C)c(N=C2CCCN2Cc2ccccc2)c(C#N)c1,–,–,–,?,–,–
Cn1c(=O)[nH]c(=O)c2c1nc(SCCN1CCOCC1)n2Cc1ccccc1,?,–,–,–,–,–
